An excerpt weighted towards active compounds, which were near 0.7% of everything screened.
BioA inh-1: M. tuberculosis BioA enzyme inhibitors, primary screen, biochemical, plate reader, single point, HTS | purified M. tuberculosis BioA enzyme | AID 602481, 2012 | 0.096% of 360,000 active | inhibition, % at 9.99 µM | 7,8-diaminopelargonic acid synthase BioA (Mycobacterium tuberculosis); in the data active = inhibition above about 40%; inconclusive = no clear call, values can overlap the other calls
3CLpro inhibitor: SARS-CoV 3CLpro protease inhibitors, primary screen, biochemical, quenched FRET. AID 1706, 2009. 0.14% of 290,000 active. inhibition, % at 6 µM. recombinant SARS-CoV 3CLpro, quenched FRET peptide cleavage; in the data active = inhibition above about 12%
Mtb hypoxia rep: PubChem AID 1159583. M. tuberculosis hypoxia-regulated fluorescent reporter, fluorescence. 0.1% of 300,000 active. fluorescence inhibition, % (test concentration not listed); in the data active = fluorescence inhibition mostly above about 23%, no sharp cut-off; inactive = mostly below about 17%
DUSP3 inh: VHR1 phosphatase inhibitors, primary screen, biochemical, absorbance, uHTS; recombinant VHR phosphatase, pNPP absorbance; 0.52% of 290,000 active; Dual specificity protein phosphatase 3 (Homo sapiens), P51452; inhibition, % at 13.3 µM; in the data active = inhibition above about 50%
FadD28 binding: inhibitors of FadD28 bisubstrate probe binding, primary screen, biochemical, fluorescence polarization, single point; Mycobacterium tuberculosis FadD28 fatty-acid-AMP ligase; inhibition, % at 12.5 µM; 0.22% of 360,000 active; in the data active = inhibition above about 8.5%, passing the limit was not always enough; inconclusive = no clear call, values can overlap the other calls
BioA inh-2: Mtb BioA enzyme inhibitors, dose response, biochemical, plate reader, cherry-pick samples, set 03 | shares compounds with BioA inh-1 | purified BioA enzyme | max activity, % | 310 tested, under 10 active | AID 651679, 2012;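 note: top concentration of the dilution series was 10 µM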
Target sequence (P9WQ81 whole entry, looked up): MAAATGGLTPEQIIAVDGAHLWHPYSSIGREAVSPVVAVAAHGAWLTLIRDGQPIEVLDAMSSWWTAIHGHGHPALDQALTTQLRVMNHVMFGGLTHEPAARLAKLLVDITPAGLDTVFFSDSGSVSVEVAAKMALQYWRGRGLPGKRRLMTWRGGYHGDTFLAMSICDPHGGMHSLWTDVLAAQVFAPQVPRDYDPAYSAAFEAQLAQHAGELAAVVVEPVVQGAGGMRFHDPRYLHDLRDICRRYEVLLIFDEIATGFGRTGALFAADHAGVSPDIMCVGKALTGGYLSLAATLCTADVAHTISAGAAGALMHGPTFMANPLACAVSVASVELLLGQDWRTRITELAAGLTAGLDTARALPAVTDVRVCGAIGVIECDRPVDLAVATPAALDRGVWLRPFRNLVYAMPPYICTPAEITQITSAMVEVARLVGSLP
HepG2 tox 2: cytotoxicity in HepG2 cells, dose response, cytotoxicity control, cell-based, plate reader, cherry-pick, two tests. 310 tested, under 10 active. max activity, %. shares compounds with BioA inh-1. AID 651898, 2012
3T3 cytotox 5: cytotoxicity in NIH3T3 fibroblasts, dose response, cytotoxicity control, cell-based, plate reader, cherry-pick, two tests; 310 tested, under 10 active; activity change, negative = cytotoxicity, % at 26 µM; shares compounds with BioA inh-1
* hit, by the source's call; i = inactive; ? = inconclusive; nt = no result given; [ ] = remark or other dose. Unless noted, the rule behind the calls is not given here.

SMILES | BioA inh-1 | 3CLpro inhibitor | Mtb hypoxia rep | DUSP3 inh | FadD28 binding | BioA inh-2 | HepG2 tox 2 | 3T3 cytotox 5
CC(NC(=O)c1nc[nH]c1C(=O)NCC(=O)OC(C)(C)C)C(=O)OCc1ccccc1 (centres undefined) | nt | nt | 4 | nt | nt | nt | nt | nt
CO[C@@H]1CN(C)C(=O)c2ccc(NC(C)=O)cc2OC[C@H](C)N(C(=O)c2ccc(F)cc2)C[C@H]1C | 2 | nt | nt | nt | nt | nt | nt | nt
CO[C@H]1CN(C)C(=O)c2ccc(NC(C)=O)cc2OC[C@@H](C)N(C(=O)c2ccc(F)cc2)C[C@H]1C | 50* | nt | nt | nt | nt | 10 | i | -5
O=C(Nc1cccc(F)c1)C1CCCN(c2cnccn2)C1 (centres undefined) | 53* | 0 | 1 | 0 | 0 | -6 | -9 | 8
O=C(c1ccncc1)N1CC[C@H]2[C@H](CO)Nc3ccc(Br)cc3[C@H]21 | 59* | nt | nt | nt | nt | 12 | i | -7[23.5 µM]
COc1ccc(NC2c3ccccc3C(=O)N2c2cccnc2)cc1Cl (centres undefined) | 51* | 4 | 3 | -1 | -4 | -7 | -16 | -3
C/C=C/c1ccc2c(c1)O[C@@H](CN(C)C(=O)Nc1ccc(F)cc1)[C@@H](C)CN([C@@H](C)CO)S2(=O)=O | 55* | nt | nt | nt | nt | -5 | i | -14
CCCN1CCC(=O)N(C(COc2ccccc2)c2ccccc2)CC1 (centres undefined) | nt | nt | 17 | nt | nt | nt | nt | nt
CC(=O)c1ccc(C(=O)N2CCCC(Nc3ccccc3)C2)s1 (centres undefined) | 64* | 4 | 3 | 6 | ? | -8 | 24 | -1
COC(=O)CCCC(=O)N1CCC(n2nccc2NC(=O)CCOc2ccccc2)CC1 | -1 | 7 | 9 | 89 | -3 | nt | nt | nt
COc1ccc(F)cc1C(=O)C1CCCN(C(=O)c2ccc(C(C)=O)s2)C1 (centres undefined) | 71* | -1 | 7 | -3 | -2 | -8 | -16 | -3
Cc1cc(C)c(C#N)c(SCCN2CCCCC2)n1 | 4 | 2 | 7 | 38 | 0 | nt | nt | nt
O=C(C[n+]1cc(-c2ccc(Cl)cc2)n2c1CCC2)N1c2ccccc2Sc2ccccc21 | 61* | -3 | 1 | -2 | -2 | -6 | -11 | 0
COc1ccc(NC(=O)c2ccc(Cl)nc2)cc1S(=O)(=O)N1CCOCC1 | 59* | nt | 3 | nt | -3 | -9 | -14 | -4
CC(C)OCCCn1c(=O)c2ccccc2n2c(CCC(=O)O)nnc12 | -4 | -1 | 16 | -10 | -1 | nt | nt | nt
Cc1ccc(S(=O)(=O)NN=C2CC(c3ccccc3)Oc3ccccc32)cc1[N+](=O)[O-] (centres undefined) | nt | nt | 5 | nt | nt | nt | nt | nt
COc1ccccc1NC(=O)N[C@@H]1CC[C@H](CCn2cc(-c3cccnc3)nn2)O[C@H]1CO | 57* | nt | nt | nt | nt | 5 | i | -9
Nn1c(SCCOc2ccccc2)nnc1-c1cccnc1 | 74* | -1 | 11 | 0 | 0 | 3 | -8 | -5
Cc1ccccc1-n1c(SCC(=O)N(C)C2CCS(=O)(=O)C2)nc2ccccc2c1=O (centres undefined) | 60* | 4 | 13 | 12 | -3 | -3 | 18 | 0
Cc1ccc(/C=C(\CCC(=O)O)c2nc3ccccc3s2)cc1[N+](=O)[O-] | 90* | 6 | -1 | -7 | -1 | -5 | 6 | 2
CC1(C)CC(=O)CC(=NNC(=O)COc2ccc3ccccc3c2Br)C1 | nt | nt | 17 | nt | nt | nt | nt | nt
O=C(NC(Cc1ccccc1)C(=O)O)OCc1ccccc1 (centres undefined) | -3 | 3 | -8 | 26 | -1 | nt | nt | nt
CCc1ccc2[nH]c(=O)c(CN(CCCN3CCOCC3)C(=O)Nc3ccccc3)cc2c1 | -1 | -1 | 6 | 4 | -1 | nt | nt | nt
COc1ccc(-c2cc(=O)oc3cc(OC(C)C(=O)O)ccc23)cc1 (centres undefined) | 2 | 4 | 1 | 26 | -2 | nt | nt | nt

Screening results deposited in PubChem by several laboratories.
